In PubChem BioAssay (EPA / NIEHS):
Activity calls are given as the source filed them. How the source made its calls: active means hit-call score of the fitted dose curve at least 0.9, where 1 is the maximum; inactive means score below 0.9.

What was measured:
[1] = read-out: Matrix Metallopeptidase 1 (MMP1), MMP1 (gene 4312); experiment: BSK_BE3C_MMP1: BioMAP Diversity Plus: BE3C Assay for Matrix Metallopeptidase 1 (MMP1) Biomarker Activity (AID 2283024); conditions: primary human bronchial epithelial cells; actives raise or lower the signal
Outline: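 Dose cells, wait 24 h, run MMP1 ELISA; cells are human bronchial epithelial primaries. Both increases and decreases relative to DMSO counted.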

[2] = BSK_3C_Vis: BioMAP Diversity Plus: 3C Assay for Morphology Visualization (AID 2283025); conditions: primary human endothelial cells (HUVEC);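 further: fitted both ways so gain or loss versus DMSO counts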;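 on AC50: light microscopy image of cell morphology used as background control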
Outline: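 Endothelial cells from human umbilical vein were treated with test chemicals for 24 h and inspected by light microscopy for changes in cell conformation.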

[3] = read-out: Pselectin, SELP (gene 6403); experiment: BSK_4H_Pselectin: BioMAP Diversity Plus: 4H Assay for Pselectin Biomarker Activity (AID 2283026); conditions: primary human endothelial cells (HUVEC); actives raise or lower the signal
Outline: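 Human vascular endothelium from umbilical vein; P-selectin measured by ELISA at 24 h post-dose, with cytotoxicity checked by sulforhodamine B total-protein staining in parallel cultures (0.1% SRB after 10% TCA fixation, read at 560 nm).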

[4] = BSK_4H_SRB: Viability Assessment in the BioMAP Diversity Plus: 4H Assay (AID 2283027); conditions: primary human endothelial cells (HUVEC);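 further: cells exposed to compound for 24 h before staining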;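 on AC50: curves fitted both ways versus DMSO so AC50 may be loss or gain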
Outline: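 Human umbilical vein endothelial cells were dosed with chemical and, after 24 h, fixed with 10% TCA, stained with 0.1% sulforhodamine B, and read at 560 nm to give total protein as a cytotoxicity measure. Bidirectional fitting relative to DMSO control.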

[5] = BSK_BE3C_SRB: Viability Assessment in the BioMAP Diversity Plus: BE3C Assay (AID 2283028); conditions: primary human bronchial epithelial cells;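 further: measured 24 h after chemical dosing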;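 on AC50: fitted both ways so AC50 may mark signal gain or loss versus DMSO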
Outline: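 Cytotoxicity read-out: SRB (0.1%) staining of TCA-fixed (10%) human lung bronchial epithelial cells, absorbance 560 nm, 24 h post-dosing. Curves fitted both directions relative to DMSO.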

[6] = read-out: Thrombomodulin, THBD (gene 7056); experiment: BSK_3C_Thrombomodulin: BioMAP Diversity Plus: 3C Assay for Thrombomodulin Biomarker Activity (AID 2283029); conditions: primary human endothelial cells (HUVEC); actives raise or lower the signal
Outline: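 Thrombomodulin ELISA, human primary HUVEC, 24 h post-dose; data fitted in both directions relative to DMSO.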

[7] = read-out: Urokinase-type plasminogen activator receptor (uPAR), PLAUR (gene 5329); experiment: BSK_4H_uPAR: BioMAP Diversity Plus: 4H Assay for Urokinase-type plasminogen activator receptor (uPAR) Biomarker Activity (AID 2283030); conditions: primary human endothelial cells (HUVEC); actives raise or lower the signal
Outline: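 uPAR level read by ELISA on HUVEC cultures (BioMAP 4H) 24 h post-dosing, analyzed for gain or loss relative to DMSO. Parallel SRB staining assessed overt cytotoxicity.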

[8] = read-out: Vascular endothelial growth factor receptor 2 (Homo sapiens) (UniProt P35968); experiment: BSK_4H_VEGFRII: BioMAP Diversity Plus: 4H Assay for Vascular endothelial growth factor receptor 2 (VEGFR2) Biomarker Activity (AID 2283031); conditions: primary human endothelial cells (HUVEC); actives raise or lower the signal;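 on AC50: cell-surface VEGFR2 protein level quantified by ELISA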
Outline: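 Measured by ELISA after 24 h of compound treatment: VEGFR2 on primary human umbilical vein endothelial cells, fitted in both directions relative to DMSO. Parallel cultures received SRB staining (560 nm) for overt cytotoxicity.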

[9] = read-out: Human Leukocyte Antigen - DR isotype (HLADR), HLA-DRA (gene 3122); experiment: BSK_BE3C_HLADR: BioMAP Diversity Plus: BE3C Assay for Human Leukocyte Antigen - DR isotype (HLADR) Biomarker Activity (AID 2283032); conditions: primary human bronchial epithelial cells; actives raise or lower the signal
Outline: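 Signal came from an ELISA for HLA-DR in human bronchial epithelial primary cells harvested 24 h after treatment; gain- and loss-of-signal fitting used DMSO controls as reference.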

[10] = read-out: Vascular cell adhesion molecule 1 (VCAM1), VCAM1 (gene 7412); experiment: BSK_4H_VCAM1: BioMAP Diversity Plus: 4H Assay for Vascular cell adhesion molecule 1 (VCAM1) Biomarker Activity (AID 2283033); conditions: primary human endothelial cells (HUVEC); actives raise or lower the signal
Outline: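 Endpoint derived from bidirectional fitting against DMSO controls of VCAM-1 ELISA signal in umbilical vein endothelial cells sampled at 24 h following treatment.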

[11] = read-out: Interferon-gamma inducible Protein 10 (IP10), CXCL10 (gene 3627); experiment: BSK_BE3C_IP10: BioMAP Diversity Plus: BE3C Assay for Interferon-gamma inducible Protein 10 (IP10) Biomarker Activity (AID 2283034); conditions: primary human bronchial epithelial cells; actives raise or lower the signal
Outline: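 Using primary human bronchial epithelial cultures, the assay captures IP-10 by ELISA one day (24 h) after exposure. Parallel SRB staining of total protein flags overt cytotoxicity. Fits run bidirectionally relative to DMSO.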

[12] = read-out: Monokine induced gamma interferon (MIG), CXCL9 (gene 4283); experiment: BSK_BE3C_MIG: BioMAP Diversity Plus: BE3C Assay for Monokine induced gamma interferon (MIG) Biomarker Activity (AID 2283035); conditions: primary human bronchial epithelial cells; actives raise or lower the signal
Outline: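 ELISA read-out of MIG in human lung bronchial epithelial primary cultures, 24 h post-dosing. Bidirectional curve fit vs DMSO baseline.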

[13] = read-out: Transforming growth factor beta 1 (TGFb1), TGFB1 (gene 7040); experiment: BSK_BE3C_TGFb1: BioMAP Diversity Plus: BE3C Assay for Transforming growth factor beta 1 (TGFb1) Biomarker Activity (AID 2283036); conditions: primary human bronchial epithelial cells; actives raise or lower the signal
Outline: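 In this human primary bronchial epithelial system, an ELISA quantified TGF-b1 one day after dosing. Endpoint changes in either direction were fitted relative to DMSO.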

[14] = read-out: Plasminogen activator inhibitor-1 (PAI1), SERPINE1 (gene 5054); experiment: BSK_BE3C_PAI1: BioMAP Diversity Plus: BE3C Assay for Plasminogen activator inhibitor-1 (PAI1) Biomarker Activity (AID 2283037); conditions: primary human bronchial epithelial cells; actives raise or lower the signal
Outline: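 PAI-1 biomarker levels in treated human bronchial epithelial cells are determined by ELISA at 24 h. Both increases and decreases relative to DMSO are fitted.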

[15] = read-out: urokinase plasminogen activator (uPA), PLAU (gene 5328); experiment: BSK_BE3C_uPA: BioMAP Diversity Plus: BE3C Assay for urokinase plasminogen activator (uPA) Biomarker Activity (AID 2283038); conditions: primary human bronchial epithelial cells; actives raise or lower the signal
Outline: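 ELISA for uPA on human primary bronchial epithelial cultures 24 h post-treatment, gain or loss against DMSO. Parallel SRB staining (0.1% after 10% TCA fixation, 560 nm) assessed overt cytotoxicity.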

[16] = read-out: Urokinase-type plasminogen activator receptor (uPAR), PLAUR (gene 5329); experiment: BSK_BE3C_uPAR: BioMAP Diversity Plus: BE3C Assay for Urokinase-type plasminogen activator receptor (uPAR) Biomarker Activity (AID 2283039); conditions: primary human bronchial epithelial cells; actives raise or lower the signal
Outline: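 A uPAR ELISA serves as the readout, taken 24 h after treating primary human bronchial epithelial cells. Responses in either direction are fitted against DMSO, which defines baseline activity.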

[17] = read-out: Interleukin-6 (IL6), IL6 (gene 3569); experiment: BSK_CASM3C_IL6: BioMAP Diversity Plus: CASM3C Assay for Interleukin-6 (IL6) Biomarker Activity for (AID 2283040); conditions: primary human coronary artery smooth muscle cells; actives raise or lower the signal
[18] = read-out: Tissue plasminogen activator (tPA), PLAT (gene 5327); experiment: BSK_BE3C_tPA: BioMAP Diversity Plus: BE3C Assay for Tissue plasminogen activator (tPA) Biomarker Activity (AID 2283041); conditions: primary human bronchial epithelial cells; actives raise or lower the signal
Outline: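 Bidirectional curve fitting relative to DMSO defined activity, with tPA detected by ELISA in chemically treated human bronchial epithelial primary cells at 24 hours.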

[19] = read-out: Interleukin-8 (IL8), CXCL8 (gene 3576); experiment: BSK_CASM3C_IL8: BioMAP Diversity Plus: CASM3C Assay for Interleukin-8 (IL8) Biomarker Activity (AID 2283042); conditions: primary human coronary artery smooth muscle cells; actives raise or lower the signal;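 further: IL-8 protein level quantified by ELISA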

Measured: AC50

CNS(=O)(=O)c1cc(C(=O)N2CCC(CCN3C4CCC3CC(n3c(C)nc5ccccc53)C4)(c3cccc(F)c3)CC2)c(Cl)cc1F (configuration not stated)
inactive: [5] | [6] | [8] | [9] | [10] | [11] | [12] | [13] | [14] | [15] | [16] | [18] | [19]
active: [1] 20 µM | [2] 15.2 µM | [3] 13.2 µM | [4] 11.8 µM | [7] 0.148 µM | [17] 5.62 µM

CC(C)=CCC/C(C)=C/CO
inactive: [1] | [2] | [3] | [4] | [5] | [6] | [7] | [8] | [9] | [10] | [11] | [12] | [13] | [14] | [15] | [16] | [17] | [18] | [19]

Nc1ccc(Nc2ccccc2)cc1
active: [1] 8.67 µM | [3] 3.97 µM | [10] 3.97 µM
inactive: [2] | [4] | [5] | [6] | [8] | [9] | [11] | [12] | [13] | [14] | [15] | [16] | [17] | [18] | [19]

Cc1ccc(C)c(O)c1
inactive: [1] | [2] | [3] | [4] | [5] | [6] | [7] | [8] | [9] | [10] | [11] | [12] | [13] | [14] | [15] | [16] | [17] | [18] | [19]

COc1ccc(-n2nc(C(F)F)cc2-c2ccc(S(C)=O)cc2)cc1 (configuration not stated)
inactive: [1] | [2] | [3] | [4] | [5] | [6] | [8] | [9] | [10] | [11] | [12] | [13] | [14] | [15] | [16] | [17] | [18] | [19]

CCn1nc(Cc2ccccc2)cc1C1CCN(C[C@H]2C[C@H](N(C)[C@@H](C(=O)O)C(C)C)C[C@@H]2c2cccc(F)c2)CC1
inactive: [1] | [2] | [3] | [4] | [5] | [6] | [7] | [8] | [9] | [10] | [11] | [12] | [13] | [14] | [15] | [16] | [17] | [18] | [19]

CCOC(=O)CC(CC(=O)OCC)(OC(C)=O)C(=O)OCC
inactive: [1] | [2] | [3] | [4] | [5] | [6] | [7] | [8] | [9] | [10] | [11] | [12] | [13] | [14] | [15] | [16] | [17] | [18] | [19]

O=C(O)c1cc(N=Nc2ccc(S(=O)(=O)Nc3ccccn3)cc2)ccc1O
inactive: [1] | [2] | [3] | [4] | [5] | [6] | [7] | [8] | [9] | [10] | [11] | [12] | [13] | [14] | [15] | [16] | [17] | [18] | [19]

CCC(C)(C)C(=O)O[C@H]1C[C@@H](C)C=C2C=C[C@H](C)[C@H](CC[C@@H]3C[C@@H](O)CC(=O)O3)[C@H]21
active: [1] 31.9 µM | [2] 20 µM | [4] 10.1 µM | [5] 36.1 µM | [6] 0.526 µM | [7] 20 µM | [8] 26.9 µM | [9] 30.8 µM | [10] 29.9 µM | [11] 34.1 µM | [12] 36.7 µM | [13] 27.1 µM | [14] 31.9 µM | [16] 32.5 µM | [18] 5.4 µM | [19] 34.2 µM
inactive: [3] | [17]

Cc1ccc(N)cc1O
inactive: [1] | [2] | [3] | [4] | [5] | [6] | [7] | [8] | [9] | [10] | [11] | [12] | [13] | [14] | [15] | [16] | [17] | [18] | [19]

O=C(O)CCN(C1(C(=O)NO)CCCC1)S(=O)(=O)c1ccc(Oc2ccc(F)cc2)cc1
inactive: [1] | [2] | [3] | [4] | [5] | [6] | [7] | [8] | [9] | [10] | [11] | [12] | [13] | [14] | [15] | [16] | [17] | [18] | [19]

CC(C)=CCCC(C)CCO (configuration not stated)
inactive: [1] | [2] | [3] | [4] | [5] | [6] | [7] | [8] | [9] | [10] | [11] | [12] | [13] | [14] | [15] | [16] | [17] | [18] | [19]

CCCC(=O)OCC
inactive: [1] | [2] | [3] | [4] | [5] | [6] | [7] | [8] | [9] | [10] | [11] | [12] | [13] | [14] | [15] | [16] | [17] | [18] | [19]

O=C(CCCCCCCCc1cccnc1)N1CCC(C=C(c2ccccc2)c2ccccc2)CC1
active: [2] 10.9 µM | [3] 6.41 µM | [4] 13.1 µM | [5] 34.2 µM | [7] 11.2 µM | [8] 8 µM | [9] 17.6 µM | [10] 12.7 µM | [11] 24.5 µM | [12] 27.9 µM | [13] 23.7 µM | [14] 19.3 µM | [15] 24.7 µM | [16] 17.9 µM | [18] 19.5 µM | [19] 38.3 µM
inactive: [6] | [17]
